For five compounds, composite z-score and z-score results are on record in PubChem BioAssay.

Test [1] is described as follows: compounds binding Alexa647 anti-His antibody – biochemical, small-molecule microarray, 635 nm fluorescence, artefact control for SMM control protein annotation, primary screen (AID 1128).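 Also: score merges feature fluorescence with signal-to-noise for each printed compound spot.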 The settings on record: higher = more signal.
Test [2] has as its system Human papillomavirus type 1a E7 protein (residues 1-88). Nature of the test: HPV1a E7 small-molecule binders, primary screen, biochemical, small-molecule microarray, residues 1-88, 635 nm (AID 1129). To be noted: small-molecule microarray binding, fluorescence 635 nm; higher = more signal.
The target in test [3] is Focal adhesion kinase 1 (Homo sapiens) (UniProt Q05397). Nature of the test: PTK2 protein binding on printed compound slides – biochemical, small-molecule microarray, 635/667 nm fluorescence, BSA, DTT, primary screen (AID 1130).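 Also: composite of spot emission at 667 nm and signal to noise over triplicate slides.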 To be noted: 635 nm fluorescence, higher = more signal.
Focal adhesion kinase 1 (Homo sapiens), sequence (Q05397 whole entry, looked up): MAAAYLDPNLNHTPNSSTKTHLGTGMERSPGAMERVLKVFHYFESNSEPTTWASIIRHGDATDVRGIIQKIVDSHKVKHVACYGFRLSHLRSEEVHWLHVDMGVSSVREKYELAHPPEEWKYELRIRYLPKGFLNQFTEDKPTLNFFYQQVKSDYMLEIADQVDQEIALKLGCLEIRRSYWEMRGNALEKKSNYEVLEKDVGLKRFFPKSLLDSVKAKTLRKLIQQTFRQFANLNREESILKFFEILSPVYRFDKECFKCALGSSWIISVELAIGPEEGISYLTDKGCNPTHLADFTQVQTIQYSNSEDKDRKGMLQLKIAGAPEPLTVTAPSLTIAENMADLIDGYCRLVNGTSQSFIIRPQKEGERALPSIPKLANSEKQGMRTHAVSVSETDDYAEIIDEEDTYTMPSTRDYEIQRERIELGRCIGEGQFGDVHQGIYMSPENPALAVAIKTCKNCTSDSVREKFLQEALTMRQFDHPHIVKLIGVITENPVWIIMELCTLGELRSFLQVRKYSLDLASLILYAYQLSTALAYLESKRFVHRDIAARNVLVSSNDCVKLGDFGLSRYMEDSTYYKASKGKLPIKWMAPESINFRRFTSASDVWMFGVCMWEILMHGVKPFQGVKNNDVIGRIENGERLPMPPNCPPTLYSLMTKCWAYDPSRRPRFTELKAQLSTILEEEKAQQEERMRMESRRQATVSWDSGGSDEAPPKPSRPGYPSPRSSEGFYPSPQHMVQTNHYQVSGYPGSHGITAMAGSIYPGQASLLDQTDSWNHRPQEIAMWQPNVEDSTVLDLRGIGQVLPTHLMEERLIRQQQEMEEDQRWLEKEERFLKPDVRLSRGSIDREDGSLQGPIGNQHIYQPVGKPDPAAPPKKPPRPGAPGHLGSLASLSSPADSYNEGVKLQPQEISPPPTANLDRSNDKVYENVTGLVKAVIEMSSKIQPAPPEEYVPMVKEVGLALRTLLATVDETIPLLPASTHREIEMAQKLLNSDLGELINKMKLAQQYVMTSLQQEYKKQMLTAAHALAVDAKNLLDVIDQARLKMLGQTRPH
Test [4] deals with Fibrinogen (Alexa647-labelled). As to the kind of experiment: Alexa647-fibrinogen binding to printed small molecules – biochemical, small-molecule microarray, 635/667 nm fluorescence, artefact control for SMM control-protein annotation, profiling panel (AID 1131).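 Also: z-score merges 667 nm fluorescence with per-spot signal-to-noise over triplicate slides.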 To be noted: fibrinogen-A647 binding fluorescence, higher = more signal.
The target of test [5] is Follistatin (Homo sapiens) (UniProt P19883). As to the kind of experiment: FST protein binding to printed compounds – biochemical, small-molecule microarray, 635/667 nm fluorescence, primary screen (AID 1132). To be noted: 635 nm fluorescence, higher = more signal.
Follistatin (Homo sapiens), sequence (P19883 whole entry, looked up): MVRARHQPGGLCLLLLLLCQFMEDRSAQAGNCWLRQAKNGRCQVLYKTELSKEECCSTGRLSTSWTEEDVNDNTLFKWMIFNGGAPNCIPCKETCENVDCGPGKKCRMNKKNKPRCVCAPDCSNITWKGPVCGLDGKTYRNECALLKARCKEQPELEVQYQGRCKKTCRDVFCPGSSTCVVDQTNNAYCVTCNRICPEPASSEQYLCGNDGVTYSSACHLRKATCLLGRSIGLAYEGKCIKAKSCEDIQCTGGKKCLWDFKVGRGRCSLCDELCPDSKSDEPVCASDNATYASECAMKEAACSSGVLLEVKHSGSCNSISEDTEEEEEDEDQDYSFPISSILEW
The target of test [6] is Fibroblast growth factor 2 (Homo sapiens) (UniProt P09038). As to the kind of experiment: basic fibroblast growth factor binding to printed compounds – biochemical, small-molecule microarray, 635/667 nm fluorescence, primary screen (AID 1133). The settings on record: FGF2, fluorescence 635/667, higher = more signal.
Fibroblast growth factor 2 (Homo sapiens), sequence (P09038 whole entry, looked up): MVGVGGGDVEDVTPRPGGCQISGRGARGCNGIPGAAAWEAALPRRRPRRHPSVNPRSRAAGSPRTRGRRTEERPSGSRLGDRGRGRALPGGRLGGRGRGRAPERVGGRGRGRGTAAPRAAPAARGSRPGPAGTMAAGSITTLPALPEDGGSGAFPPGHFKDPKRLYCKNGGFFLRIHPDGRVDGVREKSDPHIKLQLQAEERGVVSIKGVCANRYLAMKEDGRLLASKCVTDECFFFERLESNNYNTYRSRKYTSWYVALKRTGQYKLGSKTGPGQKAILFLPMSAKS
Test [7] in a line: JC-1 mitochondrial potential readout, lung cancer cells – cell-based, A549, JC-1 fluorescence, basal, 24 h, 100 nL, profiling panel (AID 1138).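 Also: A549 lung adenocarcinoma cells under basal conditions with no added stimulus; test concentration not given here.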 The settings on record: higher = more signal.
The subject of the next test is Lefty1. As to the kind of experiment: Lefty1 protein binding to printed compounds – biochemical, small-molecule microarray, 635/667 nm fluorescence, primary screen (AID 1139). To be noted: fluorescence 635/667, higher = more signal.
Test [8] concerns wheat germ agglutinin (Triticum aestivum), Alexa647-labelled. Nature of the test: Alexa647-WGA lectin binding to printed small molecules – biochemical, small-molecule microarray, 635/667 nm fluorescence, artefact control for SMM control-protein annotation, profiling panel (AID 1140).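 Also: score merges 667 nm feature emission with signal to noise over triplicate slides.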 To be noted: WGA-A647 binding, 635 nm fluorescence, higher = more signal.
Test [9] concerns the target Luciferin 4-monooxygenase (Photinus pyralis) (UniProt P08659). Nature of the test: inhibition of purified Photinus pyralis luciferase – biochemical, luminescence, purified enzyme, 2006 set, primary screen (AID 1141).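 Also: cell-free assay with purified firefly luciferase at 100 ng per well in PBS; test concentration not given here.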 To be noted: purified firefly luciferase, SteadyGlo luminescence, 30 min; higher = more signal, called active from +8 up or from −8 down.
In test [10] the test system is Wnt5a (protein binding on small-molecule microarray). Nature of the test: small molecules binding Wnt5a protein – biophysical, small-molecule microarray, 635/667 nm fluorescence, primary screen (AID 1142).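 Also: fluorescence read at 667 nm with signal to noise per printed feature.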 To be noted: 635 nm fluorescence, higher = more signal.
A short description of test [11]: ATP-based viability of Huh7 replicon cells – cell-based, CellTiter-Glo luminescence, basal, 48 h, cytotoxicity control for HCV replication inhibitor project, primary screen (AID 1143).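 Also: Huh7 hepatoma cells carrying a hepatitis C replication reporter with no stimulus; test concentration not given here.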 To be noted: higher = more signal, called active from +8 up or from −8 down. (A replicon is a self-replicating genome or part of one, used to study replication in cells.)
Test [12] is described as follows: Pseudomonas biofilm growth suppression – PAO1 strain, BacTiter-Glo luminescence, LB-PBS, primary screen (AID 1144). The settings on record: P. aeruginosa PAO1 biofilm, 12 h, higher = more signal.
Test [13] is described as follows: basal CRE-LacZ reporter activity in PC12 – cell-based, unstimulated, primary screen (AID 1145). To be noted: no forskolin, luminescence, 4.5 h, higher = more signal, called active from +8 up or from −8 down.
Test [14] is described as follows: forskolin-driven CRE-LacZ activity in PC12 – cell-based, CRE-LacZ reporter, forskolin-stimulated, primary screen (AID 1146).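 Also: PC12 cells with 6xCRE LacZ reporter stimulated by forskolin 10 µM; beta-galactosidase reporter signal reflecting CREB driven transcription.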 To be noted: luminescence, 4.5 h, higher = more signal, called active from +8 up or from −8 down.
Test [15] concerns the target Streptavidin (Streptomyces avidinii) (UniProt P22629). Nature of the test: compounds binding control protein streptavidin – biophysical, small-molecule microarray, 635/667 nm fluorescence, artefact control for SMM compound annotation, primary screen (AID 1147).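 Also: signal reflects streptavidin binding to arrayed compounds as a control protein.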 To be noted: higher = more signal.
The nature of test [16]: probe aInhba binding on compound microarray – biochemical, small-molecule microarray, 635/667 nm fluorescence, primary screen (AID 1148).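 Also: score merges 667nm spot fluorescence with signal-to-noise for antibody binding to printed compounds.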 The settings on record: higher = more signal.
Test [17] addresses Torsin-1A (Homo sapiens) (UniProt O14656). As to the kind of experiment: TOR1A wild-type binding on microarray – cell lysate, small-molecule microarray, lysate, 635/667 nm, primary screen (AID 1149). To be noted: COS7 hTOR1A-WT lysate, 635 nm fluorescence, higher = more signal.
Test [18] has the same target. Nature of the test: torsin A mutant lysate binding on microarrays – cell lysate, small-molecule microarray, COS7 lysate, 635/667 nm fluorescence, primary screen (AID 1150).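 Also: score pools 667 nm emission and signal to noise measuring lysate protein binding.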 The settings on record: COS7 hTOR1A mutant lysate, 635 nm fluorescence, higher = more signal.
In test [19] the test system is Sonic hedgehog protein (Shh). As to the kind of experiment: Sonic hedgehog microarray binding compounds – biochemical, small-molecule microarray, 635/667 nm fluorescence, primary screen (AID 1151).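 Also: Shh protein binding to compounds spotted on small-molecule microarray slides; score combines spot fluorescence intensity with signal-to-noise across triplicate slides.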 The settings on record: 635 nm fluorescence, higher = more signal.

Activity calls are given as the source filed them. Unless noted, no rule for the calls is given here.

Luciferin 4-monooxygenase (Photinus pyralis), sequence (P08659 whole entry, looked up): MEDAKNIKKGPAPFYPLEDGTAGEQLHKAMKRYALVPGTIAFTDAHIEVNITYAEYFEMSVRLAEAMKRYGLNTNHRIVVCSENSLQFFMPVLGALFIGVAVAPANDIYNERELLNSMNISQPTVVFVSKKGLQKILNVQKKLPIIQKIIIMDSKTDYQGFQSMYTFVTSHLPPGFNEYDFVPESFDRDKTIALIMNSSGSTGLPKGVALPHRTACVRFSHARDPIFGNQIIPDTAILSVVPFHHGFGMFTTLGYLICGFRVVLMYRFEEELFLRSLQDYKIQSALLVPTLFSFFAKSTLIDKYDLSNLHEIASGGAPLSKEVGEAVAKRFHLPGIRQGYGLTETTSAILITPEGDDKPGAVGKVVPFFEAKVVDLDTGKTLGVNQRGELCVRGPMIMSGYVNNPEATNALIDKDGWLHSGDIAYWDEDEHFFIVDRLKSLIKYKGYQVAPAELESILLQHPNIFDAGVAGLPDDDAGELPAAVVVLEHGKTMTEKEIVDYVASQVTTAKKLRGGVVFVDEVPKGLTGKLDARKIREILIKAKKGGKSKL
Streptavidin (Streptomyces avidinii), sequence (P22629 whole entry, looked up): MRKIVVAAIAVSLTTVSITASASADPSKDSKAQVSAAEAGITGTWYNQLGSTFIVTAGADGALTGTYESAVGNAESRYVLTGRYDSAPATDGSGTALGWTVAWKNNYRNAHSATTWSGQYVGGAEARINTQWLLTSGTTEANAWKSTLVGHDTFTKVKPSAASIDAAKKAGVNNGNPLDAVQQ
Torsin-1A (Homo sapiens), sequence (O14656 whole entry, looked up): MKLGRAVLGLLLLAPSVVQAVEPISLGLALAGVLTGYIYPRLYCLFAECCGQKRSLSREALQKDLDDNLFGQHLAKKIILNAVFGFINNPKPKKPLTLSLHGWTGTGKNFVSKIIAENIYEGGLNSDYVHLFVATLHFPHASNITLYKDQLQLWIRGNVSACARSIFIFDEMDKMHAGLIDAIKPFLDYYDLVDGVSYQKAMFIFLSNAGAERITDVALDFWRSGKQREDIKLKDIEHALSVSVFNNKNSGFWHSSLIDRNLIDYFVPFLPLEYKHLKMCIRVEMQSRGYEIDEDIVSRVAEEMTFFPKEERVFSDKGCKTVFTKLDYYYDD

In the case of `CN(C)C(=O)[C@]1(Cc2ccccc2CN=[N+]=[N-])N=C(c2ccc(OCCCO)cc2)O[C@@H]1c1ccccc1N=[N+]=[N-]`, the composite z-score is 0.266 in test [1]; 1.23 in test [2]; 0.977 in test [3]; 1.02 in [4]; 1.18 in test [5]; -0.0347 in test [6]. In addition, the composite z-score in the test with Lefty1 was -0.136; in [8], 1.12; in [10], 0.397; in test [15], 1.34; in test [16], 0.177; in the test with Torsin-1A (Homo sapiens) [17], 0.0095. Further, the composite z-score is 0.25 with Torsin-1A (Homo sapiens) [18] and -0.946 in test [19]. Further, the z-score in test [7] was 0.568; in test [9], -9.41 (active); in [11], -3.07 (inactive); in test [12], -0.406 (inactive); in test [13], -0.79 (inactive); in test [14], -0.969 (inactive).

As for `CC(C)c1ccc(NN2C(C(O)C(C)C)C=CC3C(=O)N(c4ccccc4)C(=O)C32)cc1` (stereo not given), the composite z-score turned out to be 1.66 in [1]; 1.26 in test [2]; 0.811 in test [3]; 1.04 in test [4]; 0.754 in [5]; 0.013 in test [6]. Also, the composite z-score in the test with Lefty1 was 0.172; in [8], 1.12; in test [10] it was 0.705; in test [15] it was 1.44; in test [16], 0.722; with Torsin-1A (Homo sapiens) [17], -0.317. The composite z-score with Torsin-1A (Homo sapiens) [18] was 0.431; in test [19], -0.316. In addition, the z-score is -0.81 in [7]; -1.73 (inactive) in test [9]; -0.135 (inactive) in test [11]; -0.202 (inactive) in test [12]; 0.0569 (inactive) in test [13]; -0.241 (inactive) in test [14].

For the compound `CC1CC/C=C\[C@H]2OC34C=CCN(CCN5CCOCC5)C(=O)[C@H]3N(CCCCCCO)C(=O)[C@@H]4C2C(=O)O1` (stereo not given in full), the composite z-score in test [1] was -0.37; in test [2] it was -0.986; in test [3], -0.411; in test [4] it was -2.12; in [5], 0.0859; in [6], -0.649. Also, the composite z-score in the test on Lefty1 was -0.259; in [8], -0.7; in test [10] it was -0.603; in [15] it was -0.66; in test [16], -0.104; with Torsin-1A (Homo sapiens) [17], -1.52. In addition, the composite z-score with Torsin-1A (Homo sapiens) [18] is -0.948; in [19] it was 0.527. In addition, the z-score was 0.746 in [7]; -0.934 (inactive) in test [9]; 0.524 (inactive) in [11]; 0.0591 (inactive) in test [12]; 0.605 (inactive) in [13]; 0.241 (inactive) in test [14].

Consider `C=C(CCCC)/C(=C/C[C@H](OC(C)=O)c1cccc(OCCO)c1)c1cc(C(=O)OC)ccc1OC`, for which the composite z-score in test [1] is -0.799; in test [2], -0.426; in test [3] it was -0.325; in test [4], 0.33; in test [5], 0.0088; in test [6] it was 0.261. Besides, the composite z-score with Lefty1 is 0.283; in [8], 0.635; in test [10], -0.229; in [15], -0.77; in test [16], -0.0059; in the test with Torsin-1A (Homo sapiens) [17], -0.552. The figures for the composite z-score (with Torsin-1A (Homo sapiens) [18]; in test [19]) were -0.426 and 0.454, respectively. Also, the z-score is 3.6 in test [7]; -1.64 (inactive) in test [9]; -0.845 (inactive) in [11]; 0.0689 (inactive) in test [12]; 12.1 (active) in test [13]; -0.834 (inactive) in test [14].

Regarding `CCCC[C@@H]1C[C@H]1[C@@H](NC(=O)c1ccc(C(F)(F)F)cc1)c1ccc(C(=O)OC)cc1`, the composite z-score in test [1] was 1.21; in test [2], 0.411; in [3] it was 0.135; in test [4], 0.366; in test [5], 1.25; in [6] it was -0.115. Also, the composite z-score with Lefty1 was 0.944; in test [8], 0.849; in test [10], 1.16; in test [15], 1.59; in [16], -0.0092; in the test with Torsin-1A (Homo sapiens) [17], 3.21. The figures for the composite z-score (with Torsin-1A (Homo sapiens) [18]; in test [19]) were 3.93 and 1.91, respectively. Also, the z-score was 1.19 in test [7]; 0.915 (inactive) in [9]; -2.9 (inactive) in test [11]; 0.164 (inactive) in [12]; 0.583 (inactive) in [13]; -0.269 (inactive) in test [14].
